Unmarked numbers belong to inactive results. Where a call stands in place of a potency, no number is given. Active and inactive are the calls of the source. The call rests on the fitted dose curve.

The assay is described as follows: qHTS assay to identify small molecule agonists of the sonic hedgehog signaling (Shh) pathway (AID 1259368).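 Further: NIH/3T3-derived 3T3Gli1-Luc cells carrying a stable Gli1-driven firefly luciferase reporter; nearly all actives have a fitted effect of over 15% in size.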 Conditions: NIH/3T3 Gli1-Luc reporter, luciferase, 24 h; series mostly up to 92.4 µM. The text has this:
National Center for Advancing Translational Sciences [NCATS]
NIH Chemical Genomics Center [NCGC]
U.S. Environmental Protection Agency [EPA]
National Institutes of Environmental Health Sciences [NIEHS]
National Toxicology Program [NTP]
The sonic hedgehog (Shh) pathway is essential for normal embryonic development. Dysregulation of the Shh pathway can cause severe developmental defects in organs. Therefore chemicals that interfere with the pathway are potential developmental toxicants. A cell line designated 3T3Gli1-Luc (DMB/OARSA/CFSAN/FDA, Laurel, MD), a NIH/3T3 derived clone containing stably integrated Gli1-Luc reporter is used to detect chemical interference of the Shh pathway, by changes in the expression of the firefly Luc gene under the control of the Gli1 transcriptional response element. This cell line was used to screen Tox21 libraries for identifying and prioritizing the potential developmental toxicants that interfere Shh pathway.
3T3 Gli1-Luc cells were dispensed at 2,000 per well in 5uL of culture medium into white solid bottom 1536-well plates (Greiner Bio-One, Monroe, NC) using a Multidrop Combi (Thermo Scientific, Waltham, MA) dispenser. The assay plates were incubated at 37 C and 5% CO2 for 4hr, and then 23nL of compounds dissolved in DMSO and positive control were transferred using a Pintool station (Wako, San Diego, CA). The assay plates were incubated at 37C and 5% CO2 for 24hr. For luciferase read, 4uL of Amplite Luciferase reporter gene assay reagent (AAT Bioquest, Inc. Sunnyvale, CA) was added to each well of the assay plates using Flying Reagent Dispenser (FRD, Aurora Discovery, San Diego, CA) and incubated at room temperature for 30min. The luminescence signal was measured using a ViewLux plate reader (Perkin Elmer, Shelton, CT).
As for `CCOc1cc(OCC)c(C(C)=O)cc1OCC`, the Potency result was “inactive”.

`Clc1nc2ccccc2nc1Cl`: the Potency result is “inactive”.

As for `C=CC(C)(O)CC/C=C(/C)CCC=C(C)C` (stereo not given), the Potency entry was “inactive”.

With `Cc1ccc(Cl)c(OCC(O)CNC(C)(C)C)c1` (stereo not given), the Potency entry is “inactive”.

Consider `CCCCCCOC(=O)c1ccccc1`, for which the Potency result is “inactive”.

`COc1cc(C)c(Cc2cnc(N)nc2N)cc1OC`: the Potency result was “inactive”.

Consider `CC(C(=O)O)c1ccc(/C=C2\CCCCC2=O)cc1` (stereo not given), for which the Potency entry was “inactive”.

With `CCC(=O)O[C@@H]1C[C@H]2CC[C@]1(C)C2(C)C`, the Potency result is “inactive”.

For the molecule `CC(=O)c1ccc(Cl)c(Cl)c1Cl`, the Potency result is “inactive”.

`CCn1nc(Cc2ccccc2)cc1C1CCN(C[C@H]2C[C@H](N(C)[C@@H](C(=O)O)C(C)C)C[C@@H]2c2cccc(F)c2)CC1`: the Potency result is “inactive”.

Turning to `CCOC(C)OCC`, the Potency result is “inactive”.

For the molecule `CC(=O)Nc1cccc(N)c1`, the Potency result was “inactive”.

On to `C=CC(O)CCCCC` (stereo not given), for which the Potency entry is “inactive”.

For the molecule `Cc1cccc(C)c1NC(=O)CN1CCCC1`, the Potency result was “inactive”.

`O=C(O)c1ccccc1-n1cc(C(=O)O)c(=O)c2cc(Nc3c(F)cc(F)cc3Cl)c(Cl)cc21`: the Potency entry is “inactive”.

As to `C1=COCCC1`, the Potency entry is “inactive”.

As to `Cc1ccc2ccccc2c1[N+](=O)[O-]`, the Potency entry is “inactive”.

As for `CCC(CC)C(=O)O`, the Potency result is “inactive”.

In the case of `CCCCC(CC)COCCC#N` (stereo not given), the Potency result is “inactive”.

Turning to `C=CC(=O)NC(C)(C)C`, the Potency entry is “inactive”.

In the case of `CC(O)CN` (stereo not given), the Potency result was “inactive”.

For `O=C(c1ccco1)N1CCNCC1`, the Potency entry was “inactive”.

Regarding `O=[N+]([O-])c1ccccc1CCO`, the Potency entry was “inactive”.

For the molecule `C=CCCC`, the Potency result is “inactive”.

Consider `CCCCCCCCNC`, for which the Potency entry was “inactive”.

With `Oc1ccc(Oc2ccccc2)cc1`, the Potency entry is “inactive”.

Regarding `CC(C)Cc1nccs1`, the Potency entry is “inactive”.

For `COc1ccc(/C(C)=C/C(=O)O)c(OC)c1`, the Potency result was “inactive”.

For the molecule `COc1cc(CNC(=O)CCCC/C=C/C(C)C)ccc1O`, the Potency entry is “inactive”.

`CC(=O)S[C@H](C(=O)N[C@H]1Cc2ccccc2[C@H]2CCC[C@@H](C(=O)O)N2C1=O)C(C)C`: the Potency result was “inactive”.

In the case of `CC(C)(C)N`, the Potency entry is “inactive”.

Consider `CCCCCCCCCCCC(=O)OCC`, for which the Potency result is “inactive”.

For the molecule `c1ccc(CN(Cc2ccccc2)Cc2ccccc2)cc1`, the Potency result was “inactive”.

Take `CC(C)Oc1ccccc1O`: the Potency entry is “inactive”.

Regarding `O=C(NC1CCN(CCc2c[nH]c3ccccc23)CC1)c1ccccc1`, the Potency result is “inactive”.

For the molecule `O=C(O)CNc1ccccc1`, the Potency entry was “inactive”.

`Nc1ccc(C(=O)Oc2ccccc2)c(O)c1`: the Potency result is “inactive”.

As for `OCC(O)c1ccccc1` (stereo not given), the Potency entry is “inactive”.

Take `CCCCCCCCCCCCCCCCCCCl`: the activity change is 0.949% [at 8.39 µM, hits give high values].

Take `Cc1ccc(S(=O)(=O)NC(=O)NC2CCCC2)cc1`: the Potency result is “inactive”.

The values are drawn from PubChem BioAssay (Tox21).
